# Test results published in the supplement of paper PMC8728848.
# This is one part of a sample in which the strongest signals are shown more often than they occur.
# Columns and labels:
# Assay in all cases: glycan array binding signal (z-score within array); higher = stronger binding
# [1] = test system: Fuc(a1-2)[GalNAc(a1-4)]Gal(b1-4)GlcNAc; details: glycan notation: IUPAC condensed, linker removed
# How it was run: (§1)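 The Consortium for Functional Glycomics database supplied 3228 glycan arrays, of which those lacking an available protein sequence were dropped. The binding signal, a within-array Z-score, was averaged across arrays of the same protein sequence and across linkers. Negative scores can be read as non-binding.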
# [2] = test system: Fuc(a1-3)[Gal(b1-4)]GlcNAc(b1-2)Man(a1-6)[Gal(b1-4)GlcNAc(b1-2)Man(a1-3)]Man(b1-4)GlcNAc(b1-4)GlcNAc; details: glycan notation: IUPAC condensed, linker removed
# How it was run: as §1
# [3] = test system: Fuc(a1-2)[GalNAc(a1-3)]Gal; details: glycan notation: IUPAC condensed, linker removed
# How it was run: as §1
# [4] = test system: Fuc(a1-2)[GalNAc(a1-3)]Gal(b1-4)[Fuc(a1-3)]GlcNAc; details: glycan notation: IUPAC condensed, linker removed
# How it was run: as §1
# [5] = test system: Fuc(a1-2)[GalNAc(b1-3)]Gal; details: glycan notation: IUPAC condensed, linker removed
# How it was run: as §1
# [6] = test system: Fuc(a1-3)[Gal(b1-4)]Glc6S; details: glycan notation: IUPAC condensed, linker removed
# How it was run: as §1
# [7] = test system: Fuc(a1-2)[GalNAc(a1-3)]Gal(b1-4)[Fuc(a1-3)]GlcNAc(b1-3)GalNAc; details: glycan notation: IUPAC condensed, linker removed
# How it was run: as §1
# [8] = test system: Fuc(a1-2)[GalNAc(a1-3)]Gal(b1-4)Glc; details: glycan notation: IUPAC condensed, linker removed
# How it was run: as §1
# [9] = test system: Fuc(a1-2)[GalNAc(a1-3)]Gal(b1-4)GlcNAc; details: glycan notation: IUPAC condensed, linker removed
# How it was run: as §1
# [10] = test system: Fuc(a1-3)[Gal(b1-4)]GlcNAc(b1-2)Man; details: glycan notation: IUPAC condensed, linker removed; mutation: R125K
# How it was run: as §1
# PILRb (Mus musculus), Q2YSF2, sequence (Q2YSF2 entry or part of it): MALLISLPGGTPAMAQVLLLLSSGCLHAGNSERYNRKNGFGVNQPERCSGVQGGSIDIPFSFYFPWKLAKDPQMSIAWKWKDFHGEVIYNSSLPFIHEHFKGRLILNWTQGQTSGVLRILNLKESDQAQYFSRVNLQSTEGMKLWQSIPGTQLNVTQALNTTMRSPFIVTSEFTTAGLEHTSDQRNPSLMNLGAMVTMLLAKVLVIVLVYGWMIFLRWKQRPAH
# 6RG (Lolium perenne), sequence (chain, as listed by the source): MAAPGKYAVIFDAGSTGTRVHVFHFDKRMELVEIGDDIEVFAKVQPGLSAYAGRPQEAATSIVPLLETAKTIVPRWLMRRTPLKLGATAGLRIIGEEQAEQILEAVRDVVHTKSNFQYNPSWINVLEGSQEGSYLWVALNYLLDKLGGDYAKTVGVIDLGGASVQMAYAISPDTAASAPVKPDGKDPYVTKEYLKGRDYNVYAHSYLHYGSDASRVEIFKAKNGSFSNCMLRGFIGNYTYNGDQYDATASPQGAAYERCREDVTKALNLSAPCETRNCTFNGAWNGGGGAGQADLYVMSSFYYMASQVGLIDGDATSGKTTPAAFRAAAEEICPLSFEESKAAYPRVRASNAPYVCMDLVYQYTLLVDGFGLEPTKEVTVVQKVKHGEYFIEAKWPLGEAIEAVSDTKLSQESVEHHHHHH
# CHI3L1 (Homo sapiens), P36222, sequence (P36222 whole entry): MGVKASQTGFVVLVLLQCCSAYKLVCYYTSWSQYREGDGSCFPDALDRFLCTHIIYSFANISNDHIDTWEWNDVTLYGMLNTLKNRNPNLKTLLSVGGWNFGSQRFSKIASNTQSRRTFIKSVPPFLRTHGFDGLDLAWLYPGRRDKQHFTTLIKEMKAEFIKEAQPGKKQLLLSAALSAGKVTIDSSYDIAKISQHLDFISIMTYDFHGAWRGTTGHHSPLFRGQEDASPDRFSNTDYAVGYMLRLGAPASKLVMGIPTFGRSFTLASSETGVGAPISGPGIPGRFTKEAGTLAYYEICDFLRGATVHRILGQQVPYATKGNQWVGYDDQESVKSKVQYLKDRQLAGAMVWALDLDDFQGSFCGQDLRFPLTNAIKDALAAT
# Aggrecan (Rattus norvegicus), NP_071526, sequence (chain, as listed by the source): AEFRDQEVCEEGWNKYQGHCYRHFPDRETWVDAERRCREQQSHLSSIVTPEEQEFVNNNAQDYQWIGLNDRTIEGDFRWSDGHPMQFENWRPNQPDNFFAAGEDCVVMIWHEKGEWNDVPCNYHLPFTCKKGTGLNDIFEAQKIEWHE
# Neurocan (Homo sapiens), O14594, sequence (O14594 other isoform, or with tags, fused parts or gaps): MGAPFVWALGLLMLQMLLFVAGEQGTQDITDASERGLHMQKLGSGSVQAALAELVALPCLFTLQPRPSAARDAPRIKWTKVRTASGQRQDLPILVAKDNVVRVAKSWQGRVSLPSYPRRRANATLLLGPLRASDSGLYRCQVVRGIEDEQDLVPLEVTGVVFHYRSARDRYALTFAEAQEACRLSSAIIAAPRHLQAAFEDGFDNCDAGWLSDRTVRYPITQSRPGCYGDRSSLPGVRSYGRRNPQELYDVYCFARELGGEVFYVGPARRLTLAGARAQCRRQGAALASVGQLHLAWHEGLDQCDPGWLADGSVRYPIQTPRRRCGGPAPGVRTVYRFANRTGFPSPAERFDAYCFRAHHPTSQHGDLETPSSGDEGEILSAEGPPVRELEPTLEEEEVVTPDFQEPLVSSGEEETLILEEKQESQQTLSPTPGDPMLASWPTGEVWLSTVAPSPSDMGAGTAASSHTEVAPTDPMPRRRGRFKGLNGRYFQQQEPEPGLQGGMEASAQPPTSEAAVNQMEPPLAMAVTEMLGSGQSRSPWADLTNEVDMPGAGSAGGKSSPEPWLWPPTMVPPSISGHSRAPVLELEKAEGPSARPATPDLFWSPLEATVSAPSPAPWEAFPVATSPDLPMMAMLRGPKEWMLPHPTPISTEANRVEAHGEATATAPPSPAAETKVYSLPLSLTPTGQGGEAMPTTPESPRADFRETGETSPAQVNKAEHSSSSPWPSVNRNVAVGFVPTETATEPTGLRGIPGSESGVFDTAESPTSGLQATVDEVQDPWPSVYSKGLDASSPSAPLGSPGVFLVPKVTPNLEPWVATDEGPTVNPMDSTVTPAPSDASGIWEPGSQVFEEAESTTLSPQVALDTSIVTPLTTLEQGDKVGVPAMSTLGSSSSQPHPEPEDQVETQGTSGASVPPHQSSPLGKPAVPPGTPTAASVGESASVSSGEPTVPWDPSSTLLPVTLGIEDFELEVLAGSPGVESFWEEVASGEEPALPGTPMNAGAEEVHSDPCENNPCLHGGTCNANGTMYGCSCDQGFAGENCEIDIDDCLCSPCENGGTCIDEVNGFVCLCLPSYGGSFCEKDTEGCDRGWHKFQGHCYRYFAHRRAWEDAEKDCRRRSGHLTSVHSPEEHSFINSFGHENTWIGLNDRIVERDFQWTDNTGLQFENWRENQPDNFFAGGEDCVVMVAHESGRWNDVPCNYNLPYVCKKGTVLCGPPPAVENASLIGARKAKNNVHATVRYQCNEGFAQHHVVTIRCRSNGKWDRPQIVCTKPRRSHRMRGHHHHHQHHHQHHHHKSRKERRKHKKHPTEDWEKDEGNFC
# Avaren (Actinomycete K97), sequence (chain, as listed by the source): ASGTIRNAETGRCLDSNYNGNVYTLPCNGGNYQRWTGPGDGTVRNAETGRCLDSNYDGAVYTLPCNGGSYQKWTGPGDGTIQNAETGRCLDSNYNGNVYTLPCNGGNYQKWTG
# 6RG (Lolium perenne), B9U140, sequence (B9U140 entry or part of it): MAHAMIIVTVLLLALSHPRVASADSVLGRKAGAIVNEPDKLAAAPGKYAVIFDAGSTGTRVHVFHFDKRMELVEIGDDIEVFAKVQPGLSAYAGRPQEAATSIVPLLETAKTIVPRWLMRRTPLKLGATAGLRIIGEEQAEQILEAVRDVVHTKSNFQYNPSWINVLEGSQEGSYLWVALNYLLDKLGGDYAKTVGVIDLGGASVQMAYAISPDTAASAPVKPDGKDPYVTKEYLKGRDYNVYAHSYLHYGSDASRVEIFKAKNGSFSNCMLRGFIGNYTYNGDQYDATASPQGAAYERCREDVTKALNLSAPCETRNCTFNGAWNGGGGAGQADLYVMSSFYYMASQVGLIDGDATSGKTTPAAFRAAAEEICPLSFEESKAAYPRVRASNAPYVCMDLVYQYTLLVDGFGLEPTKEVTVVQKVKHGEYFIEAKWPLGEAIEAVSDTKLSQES
# wLAT-1A (Homo sapiens), Q01650, sequence (Q01650 whole entry): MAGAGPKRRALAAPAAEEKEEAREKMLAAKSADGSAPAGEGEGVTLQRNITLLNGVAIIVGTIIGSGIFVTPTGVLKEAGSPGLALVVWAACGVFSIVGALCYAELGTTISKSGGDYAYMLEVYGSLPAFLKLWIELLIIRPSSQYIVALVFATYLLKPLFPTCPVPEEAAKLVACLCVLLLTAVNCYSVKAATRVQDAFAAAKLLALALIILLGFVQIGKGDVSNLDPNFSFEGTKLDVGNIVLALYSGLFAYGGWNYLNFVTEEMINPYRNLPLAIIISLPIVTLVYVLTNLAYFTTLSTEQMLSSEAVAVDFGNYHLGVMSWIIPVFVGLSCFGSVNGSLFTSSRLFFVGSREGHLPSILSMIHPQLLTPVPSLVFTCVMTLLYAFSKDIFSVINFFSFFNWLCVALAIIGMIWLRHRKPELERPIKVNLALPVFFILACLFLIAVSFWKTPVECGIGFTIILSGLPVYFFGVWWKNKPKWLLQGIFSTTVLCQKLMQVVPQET
substance,measurement,setting,value
6RG (Lolium perenne),glycan array binding signal (z-score),[1],-0.148
same,glycan array binding signal (z-score),[2],-0.247
"Neurocan (Homo sapiens), O14594",glycan array binding signal (z-score),[3],-0.021
"Aggrecan (Rattus norvegicus), NP_071526",glycan array binding signal (z-score),[4],0.401
same,glycan array binding signal (z-score),[5],17.3
"CHI3L1 (Homo sapiens), P36222",glycan array binding signal (z-score),[5],0.059
same,glycan array binding signal (z-score),[6],-0.082
"PILRb (Mus musculus), Q2YSF2",glycan array binding signal (z-score),[7],11.4
same,glycan array binding signal (z-score),[4],2.67
same,glycan array binding signal (z-score),[2],-0.477
Avaren (Actinomycete K97),glycan array binding signal (z-score),[1],-0.123
"wLAT-1A (Homo sapiens), Q01650",glycan array binding signal (z-score),[8],0.692
"6RG (Lolium perenne), B9U140",glycan array binding signal (z-score),[9],-0.075
"Siglec-8 (Homo sapiens), Q9NYZ4",glycan array binding signal (z-score),[9]; mutation: R125K,-0.376
same,glycan array binding signal (z-score),[10],-0.3
MpAFP RI GFP (Marinomonas primoryensis),glycan array binding signal (z-score),[3],-0.389
